Test results taken from paper PMC11006913.

Key:
Assay in all cases: PBM; 200 nM protein, PBS
Conditions in all cases: dsDNA, one strand shown
[1] = target: HESX1 (Homo sapiens, UniProt Q9UBX0 95-180, R165K)
[2] = target: SHOX (Homo sapiens, UniProt O15266 103-189)
[3] = target: ALX4 (Homo sapiens, UniProt Q9H161 200-286, Q225E)
[4] = target: HESX1 (Homo sapiens, UniProt Q9UBX0 95-180)
[5] = target: MSX2 (Homo sapiens, UniProt P35548 130-214, R199I)
[6] = target: ALX1 (Homo sapiens, UniProt Q15699 118-204, L144V)
Sequence of ALX1 (Homo sapiens, UniProt Q15699 118-204, L144V) (Q15699 118-204 L144V): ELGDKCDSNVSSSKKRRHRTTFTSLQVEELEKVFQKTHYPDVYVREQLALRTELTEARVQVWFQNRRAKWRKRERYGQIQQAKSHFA

[7] = target: ALX3 (Homo sapiens, UniProt O95076 139-225, N203Q)
Sequence of ALX3 (Homo sapiens, UniProt O95076 139-225, N203Q) (O95076 139-225 N203Q): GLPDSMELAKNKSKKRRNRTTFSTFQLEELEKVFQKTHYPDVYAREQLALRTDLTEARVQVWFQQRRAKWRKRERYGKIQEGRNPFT

[8] = target: SHOX (Homo sapiens, UniProt O15266 103-189, R173C)
Sequence of SHOX (Homo sapiens, UniProt O15266 103-189, R173C) (O15266 103-189 R173C): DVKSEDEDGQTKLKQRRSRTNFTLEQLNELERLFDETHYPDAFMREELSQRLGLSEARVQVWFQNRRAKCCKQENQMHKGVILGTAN

[9] = target: ALX1 (Homo sapiens, UniProt Q15699 118-204, L144R)
Sequence of ALX1 (Homo sapiens, UniProt Q15699 118-204, L144R) (Q15699 118-204 L144R): as the sequence (Q15699 118-204 L144V) above, with V27R counted along it

[10] = target: ALX3 (Homo sapiens, UniProt O95076 139-225)
Sequence of ALX3 (Homo sapiens, UniProt O95076 139-225) (O95076 139-225): as the sequence (O95076 139-225 N203Q) above, with Q65N counted along it

[11] = target: PROP1 (Homo sapiens, UniProt O75360 56-141)
Sequence of PROP1 (Homo sapiens, UniProt O75360 56-141) (O75360 56-141): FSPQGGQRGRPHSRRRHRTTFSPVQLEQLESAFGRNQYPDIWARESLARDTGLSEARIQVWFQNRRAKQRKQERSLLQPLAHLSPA

[12] = target: HESX1 (Homo sapiens, UniProt Q9UBX0 95-180, R109Q)
Sequence of HESX1 (Homo sapiens, UniProt Q9UBX0 95-180, R109Q) (Q9UBX0 95-180 R109Q): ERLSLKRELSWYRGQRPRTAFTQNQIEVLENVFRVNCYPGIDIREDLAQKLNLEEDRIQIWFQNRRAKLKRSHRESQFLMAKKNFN

[13] = target: PROP1 (Homo sapiens, UniProt O75360 56-141, R99H)
Sequence of PROP1 (Homo sapiens, UniProt O75360 56-141, R99H) (O75360 56-141 R99H): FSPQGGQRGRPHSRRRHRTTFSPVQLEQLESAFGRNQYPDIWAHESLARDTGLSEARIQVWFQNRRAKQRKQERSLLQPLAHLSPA

[14] = target: ALX3 (Homo sapiens, UniProt O95076 139-225, L168Q)
Sequence of ALX3 (Homo sapiens, UniProt O95076 139-225, L168Q) (O95076 139-225 L168Q): as the sequence (O95076 139-225 N203Q) above, with L30Q, Q65N counted along it

[15] = target: HESX1 (Homo sapiens, UniProt Q9UBX0 95-180, P111T)
Sequence of HESX1 (Homo sapiens, UniProt Q9UBX0 95-180, P111T) (Q9UBX0 95-180 P111T): as the sequence (Q9UBX0 95-180 R109Q) above, with Q15R, P17T counted along it

[16] = target: ALX3 (Homo sapiens, UniProt O95076 139-225, L168V)
Sequence of ALX3 (Homo sapiens, UniProt O95076 139-225, L168V) (O95076 139-225 L168V): as the sequence (O95076 139-225 N203Q) above, with L30V, Q65N counted along it

[17] = target: PROP1 (Homo sapiens, UniProt O75360 56-141, F88S)
Sequence of PROP1 (Homo sapiens, UniProt O75360 56-141, F88S) (O75360 56-141 F88S): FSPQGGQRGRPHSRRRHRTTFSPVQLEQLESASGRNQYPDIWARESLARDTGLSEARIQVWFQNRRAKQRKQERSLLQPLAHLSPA

[18] = target: HESX1 (Homo sapiens, UniProt Q9UBX0 95-180, F115L)
Sequence of HESX1 (Homo sapiens, UniProt Q9UBX0 95-180, F115L) (Q9UBX0 95-180 F115L): as the sequence (Q9UBX0 95-180 R109Q) above, with Q15R, F21L counted along it

[19] = target: ALX1 (Homo sapiens, UniProt Q15699 118-204)
Sequence of ALX1 (Homo sapiens, UniProt Q15699 118-204) (Q15699 118-204): as the sequence (Q15699 118-204 L144V) above, with V27L counted along it

[20] = target: ALX3 (Homo sapiens, UniProt O95076 139-225, N203S)
Sequence of ALX3 (Homo sapiens, UniProt O95076 139-225, N203S) (O95076 139-225 N203S): as the sequence (O95076 139-225 N203Q) above, with Q65S counted along it

Sequence of MSX2 (P35548 130-214 R199I): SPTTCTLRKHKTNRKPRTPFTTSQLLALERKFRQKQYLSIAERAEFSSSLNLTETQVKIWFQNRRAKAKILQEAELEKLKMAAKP
Sequence of SHOX (Homo sapiens, UniProt O15266 103-189) (O15266 103-189): as the sequence (O15266 103-189 R173C) above, with C71R counted along it
Sequence of HESX1 (Homo sapiens, UniProt Q9UBX0 95-180) (Q9UBX0 95-180): as the sequence (Q9UBX0 95-180 R109Q) above, with Q15R counted along it
Sequence of HESX1 (Homo sapiens, UniProt Q9UBX0 95-180, R165K) (Q9UBX0 95-180 R165K): as the sequence (Q9UBX0 95-180 R109Q) above, with Q15R, R71K counted along it
Sequence of ALX4 (Q9H161 200-286 Q225E): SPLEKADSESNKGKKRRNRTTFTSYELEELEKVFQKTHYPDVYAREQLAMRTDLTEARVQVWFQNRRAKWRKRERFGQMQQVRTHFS

Sequence	binding signal [1]	binding signal [2]	binding signal [3]	binding signal [4]	binding signal [5]	binding signal [6]	binding signal [7]	binding signal [8]	binding signal [9]	binding signal [10]	binding signal [11]	binding signal [12]	binding signal [13]	binding signal [14]	binding signal [15]	binding signal [16]	binding signal [17]	binding signal [18]	binding signal [19]	binding signal [20]
TAATTAAA	13.1 upbm affinity estimate (log intensity, higher = more binding, comparable within an allelic series)	12.8 upbm affinity estimate (log intensity, higher = more binding, comparable within an allelic series)	14.1 upbm affinity estimate (log intensity, higher = more binding, comparable within an allelic series)	13.1 upbm affinity estimate (log intensity, higher = more binding, comparable within an allelic series)	12.9 upbm affinity estimate (log intensity, higher = more binding, comparable within an allelic series)	11.9 upbm affinity estimate (log intensity, higher = more binding, comparable within an allelic series)	8.59 upbm affinity estimate (log intensity, higher = more binding, comparable within an allelic series)	10.6 upbm affinity estimate (log intensity, higher = more binding, comparable within an allelic series)	11.6 upbm affinity estimate (log intensity, higher = more binding, comparable within an allelic series)	12.8 upbm affinity estimate (log intensity, higher = more binding, comparable within an allelic series)	11.9 upbm affinity estimate (log intensity, higher = more binding, comparable within an allelic series)	10 upbm affinity estimate (log intensity, higher = more binding, comparable within an allelic series)	11.9 upbm affinity estimate (log intensity, higher = more binding, comparable within an allelic series)	11.3 upbm affinity estimate (log intensity, higher = more binding, comparable within an allelic series)	12.1 upbm affinity estimate (log intensity, higher = more binding, comparable within an allelic series)	11.1 upbm affinity estimate (log intensity, higher = more binding, comparable within an allelic series)	8.07 upbm affinity estimate (log intensity, higher = more binding, comparable within an allelic series)	8.41 upbm affinity estimate (log intensity, higher = more binding, comparable within an allelic series)	12.6 upbm affinity estimate (log intensity, higher = more binding, comparable within an allelic series)	8.72 upbm affinity estimate (log intensity, higher = more binding, comparable within an allelic series)
AATTAATT	13.4 upbm affinity estimate (log intensity, higher = more binding, comparable within an allelic series)	12.8 upbm affinity estimate (log intensity, higher = more binding, comparable within an allelic series)	14.3 upbm affinity estimate (log intensity, higher = more binding, comparable within an allelic series)	13.2 upbm affinity estimate (log intensity, higher = more binding, comparable within an allelic series)	13.3 upbm affinity estimate (log intensity, higher = more binding, comparable within an allelic series)	12.4 upbm affinity estimate (log intensity, higher = more binding, comparable within an allelic series)	8.51 upbm affinity estimate (log intensity, higher = more binding, comparable within an allelic series)	10.3 upbm affinity estimate (log intensity, higher = more binding, comparable within an allelic series)	12 upbm affinity estimate (log intensity, higher = more binding, comparable within an allelic series)	13 upbm affinity estimate (log intensity, higher = more binding, comparable within an allelic series)	12.1 upbm affinity estimate (log intensity, higher = more binding, comparable within an allelic series)	10.3 upbm affinity estimate (log intensity, higher = more binding, comparable within an allelic series)	12.2 upbm affinity estimate (log intensity, higher = more binding, comparable within an allelic series)	11.3 upbm affinity estimate (log intensity, higher = more binding, comparable within an allelic series)	11.8 upbm affinity estimate (log intensity, higher = more binding, comparable within an allelic series)	10.9 upbm affinity estimate (log intensity, higher = more binding, comparable within an allelic series)	8.05 upbm affinity estimate (log intensity, higher = more binding, comparable within an allelic series)	8.57 upbm affinity estimate (log intensity, higher = more binding, comparable within an allelic series)	13 upbm affinity estimate (log intensity, higher = more binding, comparable within an allelic series)	8.78 upbm affinity estimate (log intensity, higher = more binding, comparable within an allelic series)
ATTAATTG	13 upbm affinity estimate (log intensity, higher = more binding, comparable within an allelic series)	12.3 upbm affinity estimate (log intensity, higher = more binding, comparable within an allelic series)	13.8 upbm affinity estimate (log intensity, higher = more binding, comparable within an allelic series)	12.9 upbm affinity estimate (log intensity, higher = more binding, comparable within an allelic series)	13.1 upbm affinity estimate (log intensity, higher = more binding, comparable within an allelic series)	12.1 upbm affinity estimate (log intensity, higher = more binding, comparable within an allelic series)	8.48 upbm affinity estimate (log intensity, higher = more binding, comparable within an allelic series)	9.84 upbm affinity estimate (log intensity, higher = more binding, comparable within an allelic series)	11.7 upbm affinity estimate (log intensity, higher = more binding, comparable within an allelic series)	12.7 upbm affinity estimate (log intensity, higher = more binding, comparable within an allelic series)	11.7 upbm affinity estimate (log intensity, higher = more binding, comparable within an allelic series)	9.92 upbm affinity estimate (log intensity, higher = more binding, comparable within an allelic series)	12 upbm affinity estimate (log intensity, higher = more binding, comparable within an allelic series)	11 upbm affinity estimate (log intensity, higher = more binding, comparable within an allelic series)	11.6 upbm affinity estimate (log intensity, higher = more binding, comparable within an allelic series)	10.5 upbm affinity estimate (log intensity, higher = more binding, comparable within an allelic series)	8 upbm affinity estimate (log intensity, higher = more binding, comparable within an allelic series)	8.15 upbm affinity estimate (log intensity, higher = more binding, comparable within an allelic series)	12.6 upbm affinity estimate (log intensity, higher = more binding, comparable within an allelic series)	8.67 upbm affinity estimate (log intensity, higher = more binding, comparable within an allelic series)
CAATTAAA	12.6 upbm affinity estimate (log intensity, higher = more binding, comparable within an allelic series)	12 upbm affinity estimate (log intensity, higher = more binding, comparable within an allelic series)	13.5 upbm affinity estimate (log intensity, higher = more binding, comparable within an allelic series)	12.6 upbm affinity estimate (log intensity, higher = more binding, comparable within an allelic series)	13.1 upbm affinity estimate (log intensity, higher = more binding, comparable within an allelic series)	11.7 upbm affinity estimate (log intensity, higher = more binding, comparable within an allelic series)	8.41 upbm affinity estimate (log intensity, higher = more binding, comparable within an allelic series)	9.46 upbm affinity estimate (log intensity, higher = more binding, comparable within an allelic series)	11.5 upbm affinity estimate (log intensity, higher = more binding, comparable within an allelic series)	12.6 upbm affinity estimate (log intensity, higher = more binding, comparable within an allelic series)	11.6 upbm affinity estimate (log intensity, higher = more binding, comparable within an allelic series)	9.38 upbm affinity estimate (log intensity, higher = more binding, comparable within an allelic series)	11.6 upbm affinity estimate (log intensity, higher = more binding, comparable within an allelic series)	10.7 upbm affinity estimate (log intensity, higher = more binding, comparable within an allelic series)	11.3 upbm affinity estimate (log intensity, higher = more binding, comparable within an allelic series)	10.3 upbm affinity estimate (log intensity, higher = more binding, comparable within an allelic series)	7.64 upbm affinity estimate (log intensity, higher = more binding, comparable within an allelic series)	7.76 upbm affinity estimate (log intensity, higher = more binding, comparable within an allelic series)	12.2 upbm affinity estimate (log intensity, higher = more binding, comparable within an allelic series)	8.55 upbm affinity estimate (log intensity, higher = more binding, comparable within an allelic series)
